Among the data in PubChem BioAssay (NCI) are growth values, retold here.

Test systems include DU-145 prostate; K-562 leukemia; MALME-3M melanoma; MDA-MB-231 breast; SF-268 CNS; SF-295 CNS; SF-539 CNS; UACC-257 melanoma; M14 melanoma.
Assay in all cases: NCI-60 one-dose screen, 48 h (100 = growth as untreated, 0 = no growth, -100 = all killed)
Settings in all cases: 10 µM

Each structure is given as a SMILES string. This is part of a sample that, as a whole, favours compounds with a hit. Of some 83,000 tested, about 20% had one in any assay.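 Single-dose data. Exposure time 48 hours. Values below 10 considered active.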 Unmarked numbers belong to inactive results. Activity calls are given as the source filed them.

In the case of `O=C(NO)c1ccc(CNc2nc(-c3ccccc3)c3ccccc3n2)cc1`, the growth in the test on DU-145 prostate was 10.2%; in the test on K-562 leukemia it was 9.84% (active); in the test with MALME-3M melanoma, -34.4% (active); in the test with MDA-MB-231 breast, -21.8% (active); in the test with SF-268 CNS it was 7.8% (active); in the test with SF-295 CNS it was -49% (active). For the same molecule, the growth was 1.02% (active) in the test with SF-539 CNS, 1.34% (active) in the test with UACC-257 melanoma and 9.54% (active) in the test on M14 melanoma.

Consider `Cc1ccc(CNC(=O)Cc2ccc3c(c2)CN(C2CCC(=O)NC2=O)C3=O)cc1` (stereo not given), for which the growth with DU-145 prostate was 30.2%; in the test on K-562 leukemia, 14.5%; in the test with MALME-3M melanoma, -64.1% (active); in the test on MDA-MB-231 breast, -36.7% (active); with SF-268 CNS it was 9.5% (active); in the test on SF-295 CNS, 6.35% (active). The growth in the test on SF-539 CNS is 18.6%; in the test on UACC-257 melanoma, 70.5%; with M14 melanoma, -23.5% (active).

In the case of `COc1ccc(-c2nc(Nc3ccccc3S(N)(=O)=O)c3ccccc3n2)cc1`, the growth in the test with DU-145 prostate is 7.82% (active); in the test on K-562 leukemia it was 34.1%; in the test on MALME-3M melanoma, -7.51% (active); with MDA-MB-231 breast, -33.6% (active); in the test on SF-268 CNS it was 22.5%; with SF-295 CNS, 61.3%. The results for the growth with SF-539 CNS, in the test with UACC-257 melanoma and in the test with M14 melanoma were -4.27% (active), 91.2% and 75.8%, respectively.

Take `CCCCOc1ccc(Nc2nc3ccccc3nc2Nc2ccc(OCCCC)cc2)cc1`: the growth with DU-145 prostate was 87.9%; in the test with K-562 leukemia it was 77.3%; in the test on MALME-3M melanoma, 106%; in the test with MDA-MB-231 breast it was 109%; in the test on SF-268 CNS, 82%; with SF-295 CNS it was 87.5%. Moreover, the growth in the test on SF-539 CNS is 106%; in the test with UACC-257 melanoma it was 97.3%; in the test on M14 melanoma, 88.5%.

Turning to `Cc1cc(=O)oc2cc(OCCCCOc3ccc(/C=C/C(=O)Nc4ccccc4[N+](=O)[O-])cc3)ccc12`, the growth was 102% in the test on DU-145 prostate; 102% in the test with K-562 leukemia; 101% in the test on MALME-3M melanoma; 102% in the test on MDA-MB-231 breast; 120% with SF-268 CNS; 99.8% in the test on SF-295 CNS. Also, the growth with SF-539 CNS was 98.8%; in the test with UACC-257 melanoma, 111%; in the test with M14 melanoma, 112%.

`CSc1nc(-c2cccc(C)c2)c2cc(-c3ccccc3)n(C)c2n1`: the growth was 31.4% with DU-145 prostate; 12% in the test with K-562 leukemia; 20.1% in the test on MALME-3M melanoma; 33.1% in the test with MDA-MB-231 breast; 25.7% in the test on SF-268 CNS; 17.3% in the test on SF-295 CNS. In addition, the growth with SF-539 CNS is 14.3%; in the test on UACC-257 melanoma, 40.5%; in the test with M14 melanoma, 21%.

As for `COc1cc2c3c(n(CCCN4CCOCC4)c(=O)c2cc1OC)-c1nc2c(cc1C3=O)OCO2`, the growth in the test with DU-145 prostate is 3.38% (active); with K-562 leukemia it was 25.9%; with MALME-3M melanoma it was 40.2%; in the test on MDA-MB-231 breast it was 6.41% (active); in the test with SF-268 CNS, 21.9%; with SF-295 CNS, -30.8% (active). The values for the growth in the test on SF-539 CNS, in the test on UACC-257 melanoma and in the test on M14 melanoma were -38.7% (active), 51% and 13.4%, respectively.

On to `O=C(Nc1nc2ccccc2s1)c1ccc(Br)cc1`, for which the growth in the test with DU-145 prostate was 97.2%; in the test with K-562 leukemia, 64.1%; with MALME-3M melanoma, 85.2%; in the test with MDA-MB-231 breast, 93.4%; in the test on SF-268 CNS, 112%; with SF-295 CNS, 67.3%. Besides, the growth in the test on SF-539 CNS is 92.8%; in the test with UACC-257 melanoma, 85%; in the test on M14 melanoma, 96%.

Consider `O=C(NO)c1ccc(CNC(=O)[C@H]2Cc3c([nH]c4ccccc34)[C@H](c3ccccc3)N2)cc1`, for which the growth with DU-145 prostate was 29.5%; with K-562 leukemia it was 11.6%; in the test with MALME-3M melanoma, 15.2%; in the test with MDA-MB-231 breast, 7.55% (active); with SF-268 CNS, 40.3%; in the test with SF-295 CNS, 17.7%. Further, the results for the growth in the test on SF-539 CNS, in the test on UACC-257 melanoma and with M14 melanoma were 34%, 21.4% and 27.5%, respectively.

As to `O=C(Cc1ccc2c(c1)CN(C1CCC(=O)NC1=O)C2=O)NCCc1ccccc1` (stereo not given), the growth with DU-145 prostate was 66.8%; with K-562 leukemia it was 20.2%; with MALME-3M melanoma, -59.7% (active); with MDA-MB-231 breast, -32.2% (active); in the test on SF-268 CNS it was 31.3%; with SF-295 CNS, 17%. Also, the figures for the growth in the test on SF-539 CNS, in the test on UACC-257 melanoma and in the test on M14 melanoma were 29.1%, 92.2% and 7.92% (active), respectively.

For `COc1cc(C2CC(c3ccccc3)=Nc3c(N)nc(N)nc3N2)ccc1Oc1nc(Nc2ccc(F)cc2)nc(N(C)C)n1` (stereo not given), the growth in the test on DU-145 prostate is 48%; in the test on K-562 leukemia it was 17.9%; in the test with MALME-3M melanoma, 32.4%; with MDA-MB-231 breast, 31%; in the test on SF-268 CNS, 55%; in the test on SF-295 CNS, 45.9%. The growth with SF-539 CNS is 63%; in the test with UACC-257 melanoma, 45.4%; in the test with M14 melanoma it was 46.6%.

With `N#Cc1ccc(-c2nn(-c3ccc(C(=O)O)cc3)cc2CNc2ccc(Cl)cc2)cc1`, the growth in the test on DU-145 prostate is 97.6%; in the test on K-562 leukemia it was 69.4%; with MALME-3M melanoma, 102%; in the test with MDA-MB-231 breast, 90.6%; in the test with SF-268 CNS, 78.6%; with SF-295 CNS, 63.3%. In addition, the values for the growth with SF-539 CNS, with UACC-257 melanoma and in the test on M14 melanoma were 80.1%, 97.8% and 83.4%, respectively.

As to `O=C(Nc1cccc(C(F)(F)F)c1)c1cncc(C#Cc2cnc3cccnn23)c1`, the growth is 22.6% in the test on DU-145 prostate; 8.07% (active) with K-562 leukemia; 28% with MALME-3M melanoma; 27.9% in the test on MDA-MB-231 breast; 46.4% in the test on SF-268 CNS; 63.5% in the test with SF-295 CNS. In addition, the growth with SF-539 CNS was 31.9%; in the test on UACC-257 melanoma it was 83.6%; in the test with M14 melanoma, 35.5%.

As for `Cc1ccc(-c2cc(C(=O)N=Nc3c(O)[nH]c4ccc(Br)cc34)c3ccccc3n2)cc1`, the growth was 85.8% with DU-145 prostate; 17.8% with K-562 leukemia; 80.2% in the test with MALME-3M melanoma; 41.7% in the test on MDA-MB-231 breast; 80.9% in the test on SF-268 CNS; 76.5% with SF-295 CNS. In addition, the figures for the growth in the test on SF-539 CNS, in the test on UACC-257 melanoma and in the test on M14 melanoma were 76%, 103% and 75.6%, respectively.

Take `O=C(CSc1nnc(-c2c[nH]c3ccccc23)n1-c1ccccc1)c1ccccc1`: the growth in the test on DU-145 prostate is 85.7%; in the test with K-562 leukemia, 52.8%; in the test with MALME-3M melanoma, 37.4%; with MDA-MB-231 breast, 27%; with SF-268 CNS it was 31.7%; in the test on SF-295 CNS it was 72%. Also, the values for the growth in the test with SF-539 CNS, with UACC-257 melanoma and in the test with M14 melanoma were 7.59% (active), 103% and 73.6%, respectively.
